ChEMBL document CHEMBL3988442, “University of Dundee, Small-Polar-MMV Screening Library” (2021)
For some of these results: Entries with a potency or affinity are not part of this list.

Key:
Design in all cases: scale not given: direction of the effect not stated beside the values
[1] = molecular target: Protein translocase subunit SecA (Escherichia coli (strain K12)) (UniProt P10408); experiment: Assay to Identify E. coli SecA ATPase Inhibitors; assay type: functional; details: 30 µM
[2] = molecular target: T1, Ubiquitin-activating enzyme e1, putative (Leishmania donovani (strain BPK282A1)) (UniProt E9BSI1); experiment: Leishmania donovani Ubiquitin Activating Enzyme (LdE1); assay type: functional; details: 30 µM
T1 sequence (whole entry): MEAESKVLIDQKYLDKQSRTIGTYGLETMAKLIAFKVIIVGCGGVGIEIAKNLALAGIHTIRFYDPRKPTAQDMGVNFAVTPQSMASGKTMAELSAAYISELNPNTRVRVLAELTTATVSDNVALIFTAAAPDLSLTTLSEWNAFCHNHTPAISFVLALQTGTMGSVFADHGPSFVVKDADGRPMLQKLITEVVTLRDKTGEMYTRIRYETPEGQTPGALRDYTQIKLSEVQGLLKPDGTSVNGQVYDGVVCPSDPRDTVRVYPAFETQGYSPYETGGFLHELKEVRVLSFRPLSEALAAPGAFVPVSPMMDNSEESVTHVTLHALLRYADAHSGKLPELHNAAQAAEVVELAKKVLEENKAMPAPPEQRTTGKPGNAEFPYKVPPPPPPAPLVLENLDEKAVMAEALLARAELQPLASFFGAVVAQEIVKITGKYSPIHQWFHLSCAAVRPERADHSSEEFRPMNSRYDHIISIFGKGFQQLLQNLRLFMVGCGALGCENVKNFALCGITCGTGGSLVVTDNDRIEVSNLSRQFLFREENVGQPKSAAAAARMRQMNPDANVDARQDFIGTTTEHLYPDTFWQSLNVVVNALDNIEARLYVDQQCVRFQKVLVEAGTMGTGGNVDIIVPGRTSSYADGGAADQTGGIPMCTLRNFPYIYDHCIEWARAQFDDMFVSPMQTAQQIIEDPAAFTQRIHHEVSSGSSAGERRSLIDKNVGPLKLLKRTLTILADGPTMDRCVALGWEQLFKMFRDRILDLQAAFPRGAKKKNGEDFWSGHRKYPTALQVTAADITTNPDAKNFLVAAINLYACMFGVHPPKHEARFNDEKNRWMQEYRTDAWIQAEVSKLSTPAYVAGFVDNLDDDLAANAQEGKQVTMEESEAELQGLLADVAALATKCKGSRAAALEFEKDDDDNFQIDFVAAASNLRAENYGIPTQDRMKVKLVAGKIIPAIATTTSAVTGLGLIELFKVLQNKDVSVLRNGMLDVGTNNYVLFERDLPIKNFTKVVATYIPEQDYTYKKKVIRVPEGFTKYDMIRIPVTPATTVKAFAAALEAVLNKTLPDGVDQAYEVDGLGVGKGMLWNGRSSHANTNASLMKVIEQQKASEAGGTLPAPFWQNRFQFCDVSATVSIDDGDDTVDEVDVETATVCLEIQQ

[3] = molecular target: AMP-activated protein kinase, AMPK (Homo sapiens) (UniProt P54646+O43741+P54619+Q9UGJ0+Q9Y478+Q13131+Q9UGI9); experiment: AMP-dependent Kinase enzyme assay. An in vitro enzyme assay that detects ADP turnover that is directly proportional to AMPK activity. This uses naive AMPK that is activated during the assay with MK-8722; assay type: functional; details: 30 µM
[4] = molecular target: Sialic acid-binding Ig-like lectin 9 (Homo sapiens) (UniProt Q9Y336); experiment: Hs-Siglec9 ALPHAscreen SOP 20170721; details: 10 µM
Sequence of Sialic acid-binding Ig-like lectin 9 (Homo sapiens) (Q9Y336 whole entry): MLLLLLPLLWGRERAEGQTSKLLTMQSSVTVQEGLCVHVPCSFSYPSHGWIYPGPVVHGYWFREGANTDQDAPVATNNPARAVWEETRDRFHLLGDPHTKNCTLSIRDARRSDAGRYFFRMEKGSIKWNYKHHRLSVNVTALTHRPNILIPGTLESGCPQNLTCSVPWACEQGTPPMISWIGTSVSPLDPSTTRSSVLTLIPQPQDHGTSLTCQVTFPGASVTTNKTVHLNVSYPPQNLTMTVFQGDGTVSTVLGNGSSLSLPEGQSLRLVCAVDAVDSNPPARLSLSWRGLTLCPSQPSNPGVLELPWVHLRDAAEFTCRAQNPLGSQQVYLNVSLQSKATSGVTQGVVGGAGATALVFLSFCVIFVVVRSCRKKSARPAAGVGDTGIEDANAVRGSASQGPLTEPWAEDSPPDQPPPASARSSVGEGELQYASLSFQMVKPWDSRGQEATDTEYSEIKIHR

Trypanosoma cruzi = experiment: Trypanosoma cruzi phosphomannomutase and mannose-1-phosphate guanylyltransferase assay; assay type: functional; details: 10 µM
[5] = molecular target: T2, Arginase-2, mitochondrial (Homo sapiens) (UniProt P78540); experiment: in vitro enzyme assay to detect the production of urea directly proportional to the activity of Arginase II; assay type: functional; details: 33.3 µM; further: in the data most compounds retested in dose-response had high values
T2 sequence (whole entry): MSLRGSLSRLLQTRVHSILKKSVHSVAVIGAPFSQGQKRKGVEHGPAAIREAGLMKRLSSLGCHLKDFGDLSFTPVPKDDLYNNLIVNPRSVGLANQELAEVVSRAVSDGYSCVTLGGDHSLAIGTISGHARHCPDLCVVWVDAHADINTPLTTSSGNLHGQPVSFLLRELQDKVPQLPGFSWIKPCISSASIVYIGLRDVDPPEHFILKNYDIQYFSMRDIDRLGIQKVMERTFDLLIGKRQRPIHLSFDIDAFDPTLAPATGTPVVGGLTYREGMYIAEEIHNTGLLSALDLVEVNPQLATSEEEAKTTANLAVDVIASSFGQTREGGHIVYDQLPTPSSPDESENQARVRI

[6] = molecular target: T3, Proteasome subunit beta (Trypanosoma cruzi) (UniProt O96673); experiment: Trypanosoma cruzi proteasome chymotrypsin-like activity (TcProtChymo) assay.; further: in the data most compounds retested in dose-response had high values; assay type: functional; details: 9.37 µM
T3 sequence (whole entry): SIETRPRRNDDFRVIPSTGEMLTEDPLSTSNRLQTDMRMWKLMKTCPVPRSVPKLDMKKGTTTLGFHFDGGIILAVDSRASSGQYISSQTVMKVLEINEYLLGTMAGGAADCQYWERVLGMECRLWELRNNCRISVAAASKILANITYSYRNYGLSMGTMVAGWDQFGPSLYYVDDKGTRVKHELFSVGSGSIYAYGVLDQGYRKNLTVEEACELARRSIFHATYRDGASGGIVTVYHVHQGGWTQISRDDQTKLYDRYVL

Homo sapiens = species: Homo sapiens; experiment: To identify inhibition of the IFN signalling (Jak-Stat) pathway via expression of an eGFP reporter gene under the control of an IFN-stimulated response element (ISRE) containing MxA promoter.; assay type: functional; details: 30 µM
[7] = molecular target: T4, Tyrosyl-tRNA synthetase, putative (Trypanosoma cruzi (strain CL Brener)) (UniProt Q4DSP6); experiment: Trypanosoma cruzi tyrosyl tRNA synthetase (TcYRS) _High Tyrosine SOP; assay type: functional; details: 30 µM; further: in the data most compounds retested in dose-response had high values
T4 sequence (whole entry): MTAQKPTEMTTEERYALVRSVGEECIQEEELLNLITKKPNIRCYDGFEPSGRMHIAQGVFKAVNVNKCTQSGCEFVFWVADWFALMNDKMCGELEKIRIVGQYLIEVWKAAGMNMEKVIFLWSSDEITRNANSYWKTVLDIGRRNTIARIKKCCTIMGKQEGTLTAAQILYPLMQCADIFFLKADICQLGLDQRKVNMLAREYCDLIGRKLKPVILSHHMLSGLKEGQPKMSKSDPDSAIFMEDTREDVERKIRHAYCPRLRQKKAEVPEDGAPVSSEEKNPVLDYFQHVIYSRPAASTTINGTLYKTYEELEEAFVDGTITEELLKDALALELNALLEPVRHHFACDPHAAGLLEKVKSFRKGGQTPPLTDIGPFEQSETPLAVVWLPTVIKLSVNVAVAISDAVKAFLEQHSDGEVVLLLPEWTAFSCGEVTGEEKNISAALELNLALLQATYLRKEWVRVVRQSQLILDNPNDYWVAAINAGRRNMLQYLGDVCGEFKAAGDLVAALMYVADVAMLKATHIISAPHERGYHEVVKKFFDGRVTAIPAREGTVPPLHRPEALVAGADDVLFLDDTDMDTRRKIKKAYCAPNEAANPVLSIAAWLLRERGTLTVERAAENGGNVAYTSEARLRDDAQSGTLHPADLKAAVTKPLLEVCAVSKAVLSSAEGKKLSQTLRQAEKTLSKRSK

[8] = molecular target: T4, Tyrosyl-tRNA synthetase, putative (Trypanosoma cruzi (strain CL Brener)); experiment: Trypanosoma cruzi tyrosyl tRNA synthetase (TcYRS) SOP; assay type: functional; details: 30 µM
[9] = molecular target: Chromo domain-containing protein 1 (Saccharomyces cerevisiae (strain ATCC 204508 / S288c) (Baker's yeast)) (UniProt P32657); experiment: ScCHD-1 Enzyme Inhibition Assay; assay type: functional; details: 30 µM; further: in the data most compounds retested in dose-response had high values
Sequence of Chromo domain-containing protein 1 (Saccharomyces cerevisiae (strain ATCC 204508 / S288c) (Baker's yeast)) (P32657 whole entry, the tested form may be a part): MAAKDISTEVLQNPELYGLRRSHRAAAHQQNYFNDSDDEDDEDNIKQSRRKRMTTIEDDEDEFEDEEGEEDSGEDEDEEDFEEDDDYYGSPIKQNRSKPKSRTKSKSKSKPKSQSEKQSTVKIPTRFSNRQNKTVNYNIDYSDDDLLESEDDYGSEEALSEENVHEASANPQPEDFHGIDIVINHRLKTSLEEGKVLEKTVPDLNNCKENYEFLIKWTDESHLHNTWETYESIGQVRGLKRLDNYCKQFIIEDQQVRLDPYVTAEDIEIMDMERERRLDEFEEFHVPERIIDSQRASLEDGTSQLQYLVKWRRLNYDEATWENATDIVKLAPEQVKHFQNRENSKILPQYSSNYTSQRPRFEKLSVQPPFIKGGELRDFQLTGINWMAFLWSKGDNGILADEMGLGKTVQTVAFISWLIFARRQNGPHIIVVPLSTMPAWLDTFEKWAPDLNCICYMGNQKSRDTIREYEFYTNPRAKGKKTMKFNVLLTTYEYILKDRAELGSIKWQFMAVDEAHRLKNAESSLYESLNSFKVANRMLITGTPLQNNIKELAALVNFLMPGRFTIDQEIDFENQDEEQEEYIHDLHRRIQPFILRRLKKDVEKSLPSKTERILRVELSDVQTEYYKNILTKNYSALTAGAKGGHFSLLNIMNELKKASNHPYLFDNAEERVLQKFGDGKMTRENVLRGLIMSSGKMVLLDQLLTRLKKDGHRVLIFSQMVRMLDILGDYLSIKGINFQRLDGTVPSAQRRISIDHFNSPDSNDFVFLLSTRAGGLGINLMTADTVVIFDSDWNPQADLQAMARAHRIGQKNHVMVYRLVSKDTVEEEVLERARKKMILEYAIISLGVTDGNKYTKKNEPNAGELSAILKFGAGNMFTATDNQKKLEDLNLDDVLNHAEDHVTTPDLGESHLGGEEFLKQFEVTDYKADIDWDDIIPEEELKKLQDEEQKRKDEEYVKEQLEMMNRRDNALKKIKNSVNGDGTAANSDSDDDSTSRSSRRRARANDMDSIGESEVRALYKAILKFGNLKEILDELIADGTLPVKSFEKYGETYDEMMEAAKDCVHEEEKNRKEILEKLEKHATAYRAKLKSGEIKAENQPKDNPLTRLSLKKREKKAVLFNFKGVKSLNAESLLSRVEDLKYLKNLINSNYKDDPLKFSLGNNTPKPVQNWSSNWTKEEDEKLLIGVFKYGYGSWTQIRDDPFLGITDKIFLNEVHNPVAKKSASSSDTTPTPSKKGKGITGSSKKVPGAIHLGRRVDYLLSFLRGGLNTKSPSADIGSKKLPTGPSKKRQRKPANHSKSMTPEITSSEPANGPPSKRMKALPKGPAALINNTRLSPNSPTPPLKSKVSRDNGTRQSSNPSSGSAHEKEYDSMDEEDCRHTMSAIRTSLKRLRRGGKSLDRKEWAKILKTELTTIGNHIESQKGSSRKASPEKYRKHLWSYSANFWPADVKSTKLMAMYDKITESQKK

Sequence of Protein translocase subunit SecA (Escherichia coli (strain K12)) (P10408 whole entry): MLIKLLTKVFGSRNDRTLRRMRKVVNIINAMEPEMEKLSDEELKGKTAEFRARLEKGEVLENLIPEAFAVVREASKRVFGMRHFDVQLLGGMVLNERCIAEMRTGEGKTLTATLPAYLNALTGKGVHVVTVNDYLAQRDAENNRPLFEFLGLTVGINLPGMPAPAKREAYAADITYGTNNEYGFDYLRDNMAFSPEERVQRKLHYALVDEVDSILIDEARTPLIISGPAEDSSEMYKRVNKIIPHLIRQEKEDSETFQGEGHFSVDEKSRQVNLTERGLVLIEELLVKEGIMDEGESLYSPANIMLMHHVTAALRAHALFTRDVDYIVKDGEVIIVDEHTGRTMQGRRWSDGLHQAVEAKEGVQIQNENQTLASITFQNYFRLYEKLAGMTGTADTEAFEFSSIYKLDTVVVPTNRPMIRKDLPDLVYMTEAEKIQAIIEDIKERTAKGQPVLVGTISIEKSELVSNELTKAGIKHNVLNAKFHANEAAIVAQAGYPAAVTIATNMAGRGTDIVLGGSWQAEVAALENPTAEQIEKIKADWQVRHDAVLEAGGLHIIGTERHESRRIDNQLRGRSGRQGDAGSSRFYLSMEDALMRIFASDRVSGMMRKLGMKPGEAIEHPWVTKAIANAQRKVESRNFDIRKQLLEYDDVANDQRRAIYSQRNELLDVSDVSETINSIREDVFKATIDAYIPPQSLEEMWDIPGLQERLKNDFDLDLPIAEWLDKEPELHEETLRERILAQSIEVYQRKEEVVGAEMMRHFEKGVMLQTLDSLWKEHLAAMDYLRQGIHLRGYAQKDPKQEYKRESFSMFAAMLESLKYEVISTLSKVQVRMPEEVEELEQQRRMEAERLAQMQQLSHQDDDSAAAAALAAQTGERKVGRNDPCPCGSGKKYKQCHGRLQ

Row | Compound | Percent Effect [1] [%] | Percent Effect [2] [%] | Percent Effect [3] [%] | Percent Effect [4] [%] | Percent Effect (Trypanosoma cruzi) [%] | Percent Effect [5] [%] | Percent Effect [6] [%] | Percent Effect (Homo sapiens) [%] | Percent Effect [7] [%] | Percent Effect [8] [%] | Percent Effect [9] [%]
1 | COc1ccccc1C1CNC(=O)c2nc(-c3cnn(C)c3)[nH]c2C1 (stereo not drawn) | 0.9 | 10.8 | -0.668 | 22.2 | 3.48 | 1.43 | 10 | 5.8 | 5.82 | 17.1 | -0.454
2 | CN(CCC(F)(F)F)C(=O)C1CCCN1C(=O)OC(C)(C)C (stereo not drawn) | -3.42 | 2.74 | 0.924 | -4.88 | 2.15 | 2.27 | -2.31 | -3.94 | 3.23 | 2.5 | -0.543
3 | COc1cccc(-n2c(C)cc(C(=O)NS(C)(=O)=O)c2C)c1 | -2.83 | 20.2 | -2.25 | -3.1 | -4.63 | 2.28 | 2.21 | 8.44 | 6.4 | 13.9 | -5.99
4 | O=C(NC1CC1)c1cc(NC(=O)N2CCCC(O)C2)ccc1Cl (stereo not drawn) | -1.73 | 11 | 1.28 | 3.66 | -5.36 | 1.6 | 16.4 | -0.927 | 6.25 | 13.6 | 1.44
5 | Cc1cn2nc(N3CCCN(Cc4noc(C)n4)CC3)sc2n1 | -4 | 11.4 | 7.75 | 2.12 | -2.97 | 1.94 | 13.4 | 0.85 | 7.29 | 12.7 | -14.4
6 | CC1CN(Cc2noc(C3CC3)n2)CCN1Cc1nccn1C (stereo not drawn) | -5.15 | 2.53 | -12.8 | 3.3 | 5.19 | -2.66 | 1.72 | 8.77 | 6.4 | 11.4 | -1.35
7 | CCCc1cc(C(=O)N(C)Cc2cnc3ccccc3n2)n(C)n1 | -7.11 | 5.2 | 2.82 | 6.76 | 2.06 | 11 | 8.82 | 7.96 | 7.53 | 11.1 | 2.1
8 | Cc1nc(CN(C)C2CCN(CC(=O)NC3CCOCC3)C2)no1 (stereo not drawn) | -1.63 | 16.2 | -9.99 | 0.0133 | -0.836 | -3.14 | 11.1 | 11.9 | 5.94 | 18.3 | -5.55
